Reference: PubChem BioAssay
Some of the results follow. Active and inactive are the calls of the source.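 Rule for the calls, unless noted: active = fluorescence ratio falls more than 5 SD below the full-stimulation control mean, in both duplicate runs; inactive = the rest.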

Assays:
[1] = parental HEK293 membrane potential modulation, confirmation, counter-screen for TRPC6 modulator project, cell-based (AID 488924;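 active = membrane potential signal moves up or down beyond 5 SD from buffer-only wells, on both duplicate plates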); conditions: parental HEK293, membrane potential dye fluorescence; at 10 µM
[2] = modulation of acetylcholine-evoked membrane potential, parental HEK293, confirmation, counter-screen for TRPC6 modulator project, cell-based, second counter-screen, membrane potential dye (AID 488926;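 active = membrane potential signal drops by more than 5 SD from the mean control signal, in both duplicate plates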;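 for inhibition: plate controls were acetylcholine ECmax control wells for no effect and buffer only wells for full effect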); conditions: parental HEK293, membrane potential dye fluorescence, at 10 µM, after compound, maximal acetylcholine stimulation; hits give high values
[3] = system: Transient receptor potential cation channel subfamily C member 4 (mouse); test: TRPC4 modulation by TRPC6 hit compounds, confirmation, selectivity assay for TRPC6 modulator project, cell-based, HEK293 TRPC4/mu-opioid, membrane potential dye, mouse (AID 488927;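 active = membrane potential signal moved up or down beyond 5 SD of buffer control wells, in both duplicate plates, actives on both sides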;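 for percent change from control (negative = decrease, positive = increase): plate controls were assay buffer wells for no effect and DAMGO maximal-effect wells for full effect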); conditions: membrane potential fluorescence, at 10 µM
[4] = system: TRPC4 (transient receptor potential cation channel C4), mouse; test: TRPC4 inhibition by TRPC6 hit compounds, confirmation, selectivity assay for TRPC6 modulator project, cell-based, second screen, HEK293 TRPC4/mu-opioid, membrane potential dye (AID 488928;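 active = drop in membrane potential signal beyond 5 SD of the control wells in both duplicate plates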;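 note: TRPC4 counter screen for TRPC6 hits run under conditions tuned for TRPC6 not TRPC4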); conditions: membrane potential dye fluorescence, at 10 µM, stimulated with maximal-effect DAMGO; hits give high values
[5] = molecular target: Short transient receptor potential channel 6 (Mus musculus) (UniProt Q61143); test: mouse TRPC6 channel inhibitors, confirmation, HEK293 cells, membrane potential dye, duplicate (AID 488960); conditions: ACh-evoked depolarization, at 10 µM; hits give high values;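 for inhibition: integrated fluorescence ratio of peak minus minimum over baseline after agonist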
Sequence of Short transient receptor potential channel 6 (Mus musculus) (Q61143 whole entry, looked up): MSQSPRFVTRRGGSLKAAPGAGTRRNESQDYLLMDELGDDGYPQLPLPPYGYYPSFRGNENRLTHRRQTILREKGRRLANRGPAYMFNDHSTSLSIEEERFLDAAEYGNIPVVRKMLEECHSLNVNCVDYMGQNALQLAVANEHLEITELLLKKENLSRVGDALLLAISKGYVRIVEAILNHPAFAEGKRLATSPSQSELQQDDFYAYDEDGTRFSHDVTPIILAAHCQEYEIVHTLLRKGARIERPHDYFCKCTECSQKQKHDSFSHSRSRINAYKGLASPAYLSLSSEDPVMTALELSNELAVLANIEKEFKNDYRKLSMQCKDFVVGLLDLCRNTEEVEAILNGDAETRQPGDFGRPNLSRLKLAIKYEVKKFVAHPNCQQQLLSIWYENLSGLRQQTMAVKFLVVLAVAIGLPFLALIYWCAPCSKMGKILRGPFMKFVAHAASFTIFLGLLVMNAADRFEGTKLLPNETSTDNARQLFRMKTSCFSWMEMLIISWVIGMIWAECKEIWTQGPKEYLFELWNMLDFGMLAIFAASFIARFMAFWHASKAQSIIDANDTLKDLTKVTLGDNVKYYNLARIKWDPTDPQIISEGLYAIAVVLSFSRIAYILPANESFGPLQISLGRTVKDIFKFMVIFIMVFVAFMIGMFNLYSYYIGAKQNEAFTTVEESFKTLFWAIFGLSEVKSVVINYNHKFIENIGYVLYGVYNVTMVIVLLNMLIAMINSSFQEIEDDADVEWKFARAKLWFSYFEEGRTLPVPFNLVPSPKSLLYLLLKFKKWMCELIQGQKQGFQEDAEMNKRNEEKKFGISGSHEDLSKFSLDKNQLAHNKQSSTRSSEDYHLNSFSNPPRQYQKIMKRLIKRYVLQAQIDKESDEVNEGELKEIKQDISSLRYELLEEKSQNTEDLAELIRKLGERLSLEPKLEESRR

[6] = molecular target: Short transient receptor potential channel 6 (Mus musculus) (UniProt Q61143); test: mouse TRPC6 channel activators, confirmation, HEK293 cells, membrane potential dye, duplicate (AID 488961;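 active = ratio signal rise beyond 5 SD above unstimulated control wells' mean, seen in both duplicate runs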;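 for activation: plate controls were buffer EC0 wells for no effect and acetylcholine ECmax response for full effect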); conditions: HEK293-TRPC6 membrane potential dye fluorescence, FDSS, at 10 µM; hits give high values
[7] = thallium flux activation in parental CHO cells, counter-screen for KCNQ1 potentiator project (AID 493006;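 active = duplicate-averaged activation above buffer control mean plus 5 SD of those controls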;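 note: fluorescence ratio of max minus min over baseline after K+ and Tl+ depolarization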); conditions: parental CHO-K1 cells, FluxOR thallium flux, at 10 µM; hits give high values
[8] = molecular target: Potassium voltage-gated channel subfamily KQT member 1 (Homo sapiens) (UniProt P51787); test: KCNQ1 potassium channel potentiators, confirmation, FluxOR thallium flux, CHO cells, duplicates (AID 493007;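 active = potentiation averaged over duplicate wells exceeding buffer-only control mean by more than 3 SD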;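 note: 0% = buffer-only wells and 100% = R-L3 activator control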); conditions: KCNQ1 cell line, FluxOR thallium flux fluorescence, at 10 µM; hits give high values, % of reference activator effect, buffer zero
Sequence of Potassium voltage-gated channel subfamily KQT member 1 (Homo sapiens) (P51787 whole entry, looked up): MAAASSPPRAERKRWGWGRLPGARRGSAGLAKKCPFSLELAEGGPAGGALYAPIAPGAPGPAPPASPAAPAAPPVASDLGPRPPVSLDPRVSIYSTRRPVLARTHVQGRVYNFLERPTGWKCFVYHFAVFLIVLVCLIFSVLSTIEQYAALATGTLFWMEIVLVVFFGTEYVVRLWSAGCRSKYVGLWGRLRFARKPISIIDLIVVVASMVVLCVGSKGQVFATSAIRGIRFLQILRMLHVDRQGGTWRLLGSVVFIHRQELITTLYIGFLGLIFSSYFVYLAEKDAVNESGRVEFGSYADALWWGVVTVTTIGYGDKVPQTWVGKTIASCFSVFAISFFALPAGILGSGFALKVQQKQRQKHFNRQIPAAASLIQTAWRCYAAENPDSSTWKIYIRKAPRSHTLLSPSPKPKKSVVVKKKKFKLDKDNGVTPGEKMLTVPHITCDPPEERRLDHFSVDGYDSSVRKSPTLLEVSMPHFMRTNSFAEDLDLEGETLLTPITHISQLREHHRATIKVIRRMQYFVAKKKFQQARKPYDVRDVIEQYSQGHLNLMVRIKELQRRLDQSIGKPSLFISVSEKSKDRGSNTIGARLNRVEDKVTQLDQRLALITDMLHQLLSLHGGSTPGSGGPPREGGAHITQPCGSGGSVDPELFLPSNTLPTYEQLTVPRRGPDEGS

[9] = molecular target: Potassium voltage-gated channel subfamily KQT member 2 (Rattus norvegicus) (UniProt O88943); test: rat KCNQ2 channel potentiation, selectivity assay for KCNQ1 potentiator project, KCNQ2-CHO-K1 cells (AID 493009;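 active = mean duplicate potentiation above the buffer control mean plus 5 SD of buffer wells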;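 note: assay conditions were tuned for KCNQ1 rather than KCNQ2 modulators; signal is max minus min fluorescence divided by baseline after thallium stimulus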); conditions: FluxOR thallium flux fluorescence, at 10 µM; hits give high values, scaled: buffer 0, activator control 100
Sequence of Potassium voltage-gated channel subfamily KQT member 2 (Rattus norvegicus) (O88943 whole entry, looked up): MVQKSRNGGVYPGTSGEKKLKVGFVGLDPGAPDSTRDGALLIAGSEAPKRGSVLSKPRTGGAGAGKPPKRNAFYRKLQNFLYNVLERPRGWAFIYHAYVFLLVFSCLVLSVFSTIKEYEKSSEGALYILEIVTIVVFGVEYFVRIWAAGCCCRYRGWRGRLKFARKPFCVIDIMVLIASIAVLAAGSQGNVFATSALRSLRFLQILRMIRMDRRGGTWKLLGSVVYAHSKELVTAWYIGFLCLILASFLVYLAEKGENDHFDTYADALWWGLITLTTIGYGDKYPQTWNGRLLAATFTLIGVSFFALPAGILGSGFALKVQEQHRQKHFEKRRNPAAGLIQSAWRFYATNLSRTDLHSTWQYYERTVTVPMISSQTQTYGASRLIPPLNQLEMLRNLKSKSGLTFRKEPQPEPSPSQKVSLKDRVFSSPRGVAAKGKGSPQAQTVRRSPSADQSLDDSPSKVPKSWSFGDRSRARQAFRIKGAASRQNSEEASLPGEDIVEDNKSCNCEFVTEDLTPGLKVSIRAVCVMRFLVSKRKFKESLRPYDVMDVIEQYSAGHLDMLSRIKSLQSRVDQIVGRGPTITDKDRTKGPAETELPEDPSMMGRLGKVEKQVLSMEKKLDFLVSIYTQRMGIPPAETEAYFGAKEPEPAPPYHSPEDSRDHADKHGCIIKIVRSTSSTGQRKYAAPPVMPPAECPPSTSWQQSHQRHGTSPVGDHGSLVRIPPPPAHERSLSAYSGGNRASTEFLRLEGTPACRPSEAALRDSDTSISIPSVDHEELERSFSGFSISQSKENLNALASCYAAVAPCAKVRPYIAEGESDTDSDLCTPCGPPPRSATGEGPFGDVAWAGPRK

[10] = molecular target: Potassium voltage-gated channel subfamily KQT member 1 (Homo sapiens) (UniProt P51787); test: KCNQ1 channel current potentiators, confirmation, orthogonal assay for KCNQ1 potentiator project, IonWorks patch clamp, KCNQ1-CHO cells (AID 493184;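 active = current rise at least 3 SD above the untreated control mean in each of two repeat wells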); conditions: automated patch clamp current, at 10 µM; hits give high values
[11] = molecular target: Potassium voltage-gated channel subfamily KQT member 1 (Homo sapiens) (UniProt P51787); test: KCNQ1 potassium channel inhibitors, confirmation, cell-based, Tl flux, duplicate (AID 588353;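 active = primary screen active, with duplicate mean exceeding buffer control mean plus 3 SD of buffer wells, cut at about 28% in these data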;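 note: 0% = buffer control ratio and 100% = XE991 inhibitor control ratio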); conditions: KCNQ1 cell line, FluxOR thallium flux fluorescence, at 10 µM, hits give high values
[12] = thallium flux effects in parental CHO cells, counter-screen for KCNQ1 inhibitor project, cell-based, Tl flux (AID 588366;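 active = mean of duplicate thallium-flux fluorescence ratios in parental host cells more than 5 SD below the buffer control mean, cut at about 0.38 in these data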;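 note: ratio is peak minus minimum fluorescence divided by baseline fluorescence; actives read low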); conditions: parental CHO-K1, FluxOR thallium flux fluorescence ratio; at 10 µM; hits give low values; zero means no signal rise above baseline
[13] = molecular target: Potassium voltage-gated channel subfamily KQT member 2 (Rattus norvegicus) (UniProt O88943); test: KCNQ2 channel inhibition, selectivity assay for KCNQ1 inhibitor project, cell-based (AID 651746;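 active = mean percent inhibition of the KCNQ2 thallium signal more than 5 SD above the buffer-only control wells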;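 note: 0% = buffer control wells and 100% = XE-991 inhibitor control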); conditions: KCNQ2 cells, FluxOR thallium flux fluorescence, at 10 µM; hits give high values
[14] = molecular target: Potassium voltage-gated channel subfamily E member 1 (Homo sapiens) + Potassium voltage-gated channel subfamily KQT member 1 (Homo sapiens) (UniProt P15382+P51787); test: KCNQ1/KCNE1 channel inhibition, selectivity assay for KCNQ1 inhibitor project, CHO-K1 cells, thallium flux, FluxOR (AID 652147;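 active = mean percent inhibition of duplicate wells above the buffer-only control mean plus 3 SD of those controls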;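 note: 0% = buffer only wells and 100% = XE-991 inhibitor control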); conditions: FluxOR thallium flux fluorescence, at 10 µM; hits give high values
Sequence of Potassium voltage-gated channel subfamily E member 1 (Homo sapiens) + Potassium voltage-gated channel subfamily KQT member 1 (Homo sapiens) (P51787 whole entry, looked up): as the sequence (P51787 whole entry, looked up) above

CN1CCN(c2nc(Nc3ccc(O)cc3)nc3ccccc23)CC1
inactive: outcome [6]
active: membrane potential signal change [1] -221% | inhibition [2] 65.5% | percent change from control (negative = decrease, positive = increase) [3] -38% | inhibition [4] 71% | inhibition [5] 67.5%

CCCCCCn1cc(C(=O)O)c(=O)c2cc(F)c(N3CCCCC3)cc21
inactive: outcome [1] | outcome [2] | outcome [4] | outcome [5]
active: percent change from control (negative = decrease, positive = increase) [3] 11% | activation [6] 39.5%

CSCCC(NC(=O)c1ccc(=O)n(C)n1)c1nc2ccccc2[nH]1 (stereo not given)
inactive: outcome [1] | outcome [2] | outcome [3] | outcome [4] | outcome [5] | outcome [6]

COC(=O)c1c(NS(=O)(=O)c2ccc3ccccc3c2)sc2c1CCCC2
active: activation [7] 216% | potentiation [8] 60.5% | potentiation [9] 232%
inactive: outcome [10]

Cc1nn(Cc2ccc(C(=O)N3N=C(C(F)F)CC3(O)C(F)F)cc2)c(C)c1[N+](=O)[O-] (stereo not given)
active: percent change from control (negative = decrease, positive = increase) [3] -17.5%
inactive: outcome [1] | outcome [2] | outcome [4] | outcome [5] | outcome [6]

O=C(NC1C2CC3CC(C2)CC1C3)c1ccc(N2CCNCC2)c([N+](=O)[O-])c1 (stereo not given)
inactive: outcome [2] | outcome [6]
active: membrane potential signal change [1] -120% | percent change from control (negative = decrease, positive = increase) [3] -22% | inhibition [4] 70.5% | inhibition [5] 57.5%

CCCCN(C)CCCNC(=O)c1cc(-c2cccs2)nc2ccccc12
inactive: outcome [1] | outcome [2] | outcome [5] | outcome [6]
active: percent change from control (negative = decrease, positive = increase) [3] -13% | inhibition [4] 65.5%

CC(NC(=S)Nc1ccc(OC(F)F)cc1)c1ccc(F)cc1 (stereo not given)
active: percent change from control (negative = decrease, positive = increase) [3] -14.5%
inactive: outcome [1] | outcome [2] | outcome [4] | outcome [5] | outcome [6]

CCCc1cc(=O)oc2c(C)c(O)c(CN3CCCCC3)cc12
active: inhibition [5] 54.5%
inactive: outcome [1] | outcome [2] | outcome [3] | outcome [4] | outcome [6]

Cc1cccn2c(=O)c3cc(C#N)c(=O)n(CCCN4CCOCC4)c3nc12
active: membrane potential signal change [1] -248% | inhibition [2] 112% | percent change from control (negative = decrease, positive = increase) [3] -54% | inhibition [4] 47.5% | inhibition [5] 67.5%
inactive: outcome [6]

Cc1c(CCOC(=O)CC23CC4CC(CC(C)(C4)C2)C3)sc[n+]1Cc1ccc([N+](=O)[O-])cc1
inactive: outcome [2] | outcome [4] | outcome [5] | outcome [6]
active: membrane potential signal change [1] -103% | percent change from control (negative = decrease, positive = increase) [3] -29.5%

COc1ccc(-c2nnc(NC(=O)CS(=O)(=O)c3ccc(Cl)cc3)o2)c(OC)c1
inactive: outcome [2] | outcome [3] | outcome [4] | outcome [5]
active: membrane potential signal change [1] 86% | activation [6] 46.5%

CN(C)c1cc(N)c2ccccc2n1 (tested in a mixture with another compound)
active: membrane potential signal change [1] -230% | percent change from control (negative = decrease, positive = increase) [3] -40.5% | inhibition [4] 82% | inhibition [5] 69.5%
inactive: outcome [2] | outcome [6]

O=C(CN1CCCCCC1)N1c2ccccc2Sc2ccc(C(F)(F)F)cc21
active: membrane potential signal change [1] 122% | percent change from control (negative = decrease, positive = increase) [3] 18.5% | inhibition [5] 46.5%
inactive: outcome [2] | outcome [4] | outcome [6]

Cc1cccc(-[n+]2c(-c3cccc(Br)c3)[nH]c3nc4ccccc4nc32)c1
inactive: outcome [1] | outcome [2] | outcome [3] | outcome [5] | outcome [6]
active: inhibition [4] 51%

C/C(=N\Nc1nc2ccccc2[nH]1)c1cccs1
inactive: outcome [6]
active: membrane potential signal change [1] -108% | inhibition [2] 73.5% | percent change from control (negative = decrease, positive = increase) [3] -24% | inhibition [4] 85% | inhibition [5] 76%

COc1ccc(C(=O)C2CCCN(Cc3cccn3-c3ccccn3)C2)c(C)c1 (stereo not given)
inactive: outcome [1] | outcome [6] | fluorescence ratio (Tl flux) [12] 0.496
active: inhibition [2] 140% | percent change from control (negative = decrease, positive = increase) [3] -17.5% | inhibition [4] 99% | inhibition [5] 107% | inhibition [11] 41.5% | inhibition [13] 89% | inhibition [14] 39.5%

O=S(=O)(c1cccc(Cn2nnc(-c3ccc(F)cc3)n2)c1)N1CCOCC1
inactive: outcome [1] | outcome [2] | outcome [3] | outcome [4] | outcome [5] | outcome [6]

O=C(O)c1ccc(NC(=O)c2ccc(COc3ccc(Cl)cc3)o2)cc1
inactive: outcome [1] | outcome [2] | outcome [3] | outcome [4] | outcome [5] | outcome [6]

CCN(CC)CCNc1nc(-c2ccc(OC(F)F)cc2)c(C)s1
active: inhibition [4] 50.5%
inactive: outcome [1] | outcome [2] | outcome [3] | outcome [5] | outcome [6]

Nc1c(C(=O)c2cccs2)sc2nsc(SCCN3CCCCC3)c12
active: membrane potential signal change [1] 238% | percent change from control (negative = decrease, positive = increase) [3] 174%
inactive: outcome [2] | outcome [4] | outcome [5] | outcome [6]

CCOc1ccc(/C(O)=C2/C(=O)C(=O)N(Cc3cccnc3)C2c2ccc(N(C)C)cc2)c(C)c1 (stereo not given)
inactive: outcome [1] | outcome [2] | outcome [3] | outcome [4] | outcome [5] | outcome [6]

O=C1c2ccccc2C(=O)c2c1cccc2N1CCN(CCO)CC1
active: membrane potential signal change [1] -367% | inhibition [2] 64% | percent change from control (negative = decrease, positive = increase) [3] -80.5% | inhibition [4] 60% | inhibition [5] 78.5%
inactive: outcome [6]
